According to PubChem BioAssay (EPA / NIEHS):
Several values for one entry are separate records, joined by “and”; a condition that tells them apart may be missing. Identical values can stand only once. Some structures have more than one record in an assay (separate samples or runs), and their calls can disagree. Activity calls are given as the source filed them. Rule for the calls: active = hit-call score of the fitted dose curve at least 0.9, where 1 is the maximum; inactive = score below 0.9.

What was measured:
[1] = read-out: Urokinase-type plasminogen activator receptor (uPAR), PLAUR (gene 5329); experiment: BSK_4H_uPAR: BioMAP Diversity Plus: 4H Assay for Urokinase-type plasminogen activator receptor (uPAR) Biomarker Activity (AID 2283030); conditions: primary human endothelial cells (HUVEC); actives raise or lower the signal
Outline: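 Cell-surface uPAR ELISA signal, measured 24 h after dosing human umbilical vein endothelial cells, was analyzed with bidirectional fitting relative to DMSO. Parallel SRB staining of total protein tracked overt cytotoxicity.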

[2] = read-out: Vascular endothelial growth factor receptor 2 (Homo sapiens) (UniProt P35968); experiment: BSK_4H_VEGFRII: BioMAP Diversity Plus: 4H Assay for Vascular endothelial growth factor receptor 2 (VEGFR2) Biomarker Activity (AID 2283031); conditions: primary human endothelial cells (HUVEC); actives raise or lower the signal;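 for AC50: cell-surface VEGFR2 protein level quantified by ELISA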
Outline: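 ELISA read-out of VEGFRII in primary human umbilical vein endothelium, taken 24 h after chemical treatment. Responses are expressed relative to DMSO, with bidirectional fitting.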

[3] = read-out: Human Leukocyte Antigen - DR isotype (HLADR), HLA-DRA (gene 3122); experiment: BSK_BE3C_HLADR: BioMAP Diversity Plus: BE3C Assay for Human Leukocyte Antigen - DR isotype (HLADR) Biomarker Activity (AID 2283032); conditions: primary human bronchial epithelial cells; actives raise or lower the signal
Outline: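 Signal came from an ELISA for HLA-DR in human bronchial epithelial primary cells harvested 24 h after treatment; gain- and loss-of-signal fitting used DMSO controls as reference.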

[4] = read-out: Vascular cell adhesion molecule 1 (VCAM1), VCAM1 (gene 7412); experiment: BSK_4H_VCAM1: BioMAP Diversity Plus: 4H Assay for Vascular cell adhesion molecule 1 (VCAM1) Biomarker Activity (AID 2283033); conditions: primary human endothelial cells (HUVEC); actives raise or lower the signal
Outline: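 Endpoint derived from bidirectional fitting against DMSO controls of VCAM-1 ELISA signal in umbilical vein endothelial cells sampled at 24 h following treatment.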

[5] = read-out: Interferon-gamma inducible Protein 10 (IP10), CXCL10 (gene 3627); experiment: BSK_BE3C_IP10: BioMAP Diversity Plus: BE3C Assay for Interferon-gamma inducible Protein 10 (IP10) Biomarker Activity (AID 2283034); conditions: primary human bronchial epithelial cells; actives raise or lower the signal
Outline: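 Using primary human bronchial epithelial cultures, the assay captures IP-10 by ELISA one day (24 h) after exposure. Parallel SRB staining of total protein flags overt cytotoxicity. Fits run bidirectionally relative to DMSO.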

[6] = read-out: Plasminogen activator inhibitor-1 (PAI1), SERPINE1 (gene 5054); experiment: BSK_BE3C_PAI1: BioMAP Diversity Plus: BE3C Assay for Plasminogen activator inhibitor-1 (PAI1) Biomarker Activity (AID 2283037); conditions: primary human bronchial epithelial cells; actives raise or lower the signal
Outline: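 PAI-1 biomarker levels in treated human bronchial epithelial cells are determined by ELISA at 24 h. Both increases and decreases relative to DMSO are fitted.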

[7] = read-out: urokinase plasminogen activator (uPA), PLAU (gene 5328); experiment: BSK_BE3C_uPA: BioMAP Diversity Plus: BE3C Assay for urokinase plasminogen activator (uPA) Biomarker Activity (AID 2283038); conditions: primary human bronchial epithelial cells; actives raise or lower the signal
Outline: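 Bronchial epithelial cells (human, primary); chemical 24 h; uPA by ELISA; bidirectional fit vs DMSO. SRB (0.1%, after 10% TCA fixation, 560 nm) in parallel cultures for cytotoxicity.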

[8] = read-out: Urokinase-type plasminogen activator receptor (uPAR), PLAUR (gene 5329); experiment: BSK_BE3C_uPAR: BioMAP Diversity Plus: BE3C Assay for Urokinase-type plasminogen activator receptor (uPAR) Biomarker Activity (AID 2283039); conditions: primary human bronchial epithelial cells; actives raise or lower the signal
Outline: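 A uPAR ELISA serves as the readout, taken 24 h after treating primary human bronchial epithelial cells. Responses in either direction are fitted against DMSO, which defines baseline activity.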

[9] = read-out: Interleukin-6 (IL6), IL6 (gene 3569); experiment: BSK_CASM3C_IL6: BioMAP Diversity Plus: CASM3C Assay for Interleukin-6 (IL6) Biomarker Activity for (AID 2283040); conditions: primary human coronary artery smooth muscle cells; actives raise or lower the signal
[10] = read-out: Tissue plasminogen activator (tPA), PLAT (gene 5327); experiment: BSK_BE3C_tPA: BioMAP Diversity Plus: BE3C Assay for Tissue plasminogen activator (tPA) Biomarker Activity (AID 2283041); conditions: primary human bronchial epithelial cells; actives raise or lower the signal
Outline: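 Bidirectional curve fitting relative to DMSO defined activity, with tPA detected by ELISA in chemically treated human bronchial epithelial primary cells at 24 hours.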

[11] = read-out: Interleukin-8 (IL8), CXCL8 (gene 3576); experiment: BSK_CASM3C_IL8: BioMAP Diversity Plus: CASM3C Assay for Interleukin-8 (IL8) Biomarker Activity (AID 2283042); conditions: primary human coronary artery smooth muscle cells; actives raise or lower the signal;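 note: IL-8 protein level quantified by ELISA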
[12] = read-out: Human Leukocyte Antigen - DR isotype (HLADR), HLA-DRA (gene 3122); experiment: BSK_CASM3C_HLADR: BioMAP Diversity Plus: CASM3C Assay for Human Leukocyte Antigen - DR isotype (HLADR) Biomarker Activity (AID 2283043); conditions: primary human coronary artery smooth muscle cells; actives raise or lower the signal;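 note: cell-surface HLA-DR protein level quantified by ELISA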
[13] = read-out: Macrophage colony-stimulating factor (MCSF), CSF1 (gene 1435); experiment: BSK_CASM3C_MCSF: BioMAP Diversity Plus: CASM3C Assay for Macrophage colony-stimulating factor (MCSF) Biomarker Activity (AID 2283044); conditions: primary human coronary artery smooth muscle cells; actives raise or lower the signal;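 note: M-CSF protein amount quantified by ELISA after 24 h exposure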
[14] = read-out: Low-density lipoprotein receptor (LDLR), LDLR (gene 3949); experiment: BSK_CASM3C_LDLR: BioMAP Diversity Plus: CASM3C Assay for Low-density lipoprotein receptor (LDLR) Biomarker Activity (AID 2283045); conditions: primary human coronary artery smooth muscle cells; actives raise or lower the signal;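 note: LDLR protein level on the cell surface quantified by ELISA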
[15] = read-out: Monocyte Chemoattractant Protein-1 (MCP1), CCL2 (gene 6347); experiment: BSK_CASM3C_MCP1: BioMAP Diversity Plus: CASM3C Assay for Monocyte Chemoattractant Protein-1 (MCP1) Biomarker Activity (AID 2283046); conditions: primary human coronary artery smooth muscle cells; actives raise or lower the signal;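 note: MCP-1 level quantified by ELISA 24 h after dosing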
[16] = BSK_CASM3C_Proliferation: Cell Proliferation Assessment in the BioMAP Diversity Plus: CASM3C Assay (AID 2283047); conditions: primary human coronary artery smooth muscle cells;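 note: sulforhodamine B total protein stain as relative cell number at 560 nm; sub-confluent cells exposed 48 h before staining; fitted both ways against DMSO so gain or loss of cell number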
[17] = read-out: Monokine induced gamma interferon (MIG), CXCL9 (gene 4283); experiment: BSK_CASM3C_MIG: BioMAP Diversity Plus: CASM3C Assay for Monokine induced gamma interferon (MIG) Biomarker Activity (AID 2283048); conditions: primary human coronary artery smooth muscle cells; actives raise or lower the signal
[18] = read-out: serum amyloid A (SAA), SAA1 (gene 6288); experiment: BSK_CASM3C_SAA: BioMAP Diversity Plus: CASM3C Assay for serum amyloid A (SAA) Biomarker Activity (AID 2283049); conditions: primary human coronary artery smooth muscle cells; actives raise or lower the signal;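 note: SAA protein level quantified by ELISA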
[19] = read-out: Monokine induced gamma interferon (MIG), CXCL9 (gene 4283); experiment: BSK_BE3C_MIG: BioMAP Diversity Plus: BE3C Assay for Monokine induced gamma interferon (MIG) Biomarker Activity (AID 2283035); conditions: primary human bronchial epithelial cells; actives raise or lower the signal
Outline: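 Primary human bronchial epithelial cells treated for 24 h; MIG levels measured by ELISA, fitted bidirectionally versus DMSO. Parallel SRB total-protein staining assessed cytotoxicity.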

[20] = read-out: Transforming growth factor beta 1 (TGFb1), TGFB1 (gene 7040); experiment: BSK_BE3C_TGFb1: BioMAP Diversity Plus: BE3C Assay for Transforming growth factor beta 1 (TGFb1) Biomarker Activity (AID 2283036;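 note: TGF-b1 protein level measured by ELISA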); conditions: primary human bronchial epithelial cells; actives raise or lower the signal
Outline: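 In this human primary bronchial epithelial system, an ELISA quantified TGF-b1 one day after dosing. Endpoint changes in either direction were fitted relative to DMSO.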

Measured: AC50

CCN(CCO)S(=O)(=O)C(F)(F)C(F)(F)C(F)(F)C(F)(F)C(F)(F)C(F)(F)C(F)(F)C(F)(F)F
inactive: [1] | [2] | [4] | [7] | [9] | [10] | [11] | [12] | [13] | [15] | [18]
active: [3] 43.7 µM and 27.7 µM | [4] 50.6 µM | [5] 35 µM and 14.4 µM | [6] 30 µM and 15.4 µM | [7] 47.8 µM | [8] 46.4 µM and 36.9 µM | [12] 15.6 µM | [13] 35.3 µM | [14] 7.08 µM and 8.16 µM | [16] 15.5 µM and 16.5 µM | [17] 8.09 µM and 7.66 µM | [18] 7.99 µM

O=C1c2c(O)ccc(Nc3ccc(CCO)cc3)c2C(=O)c2c([N+](=O)[O-])ccc(O)c21
active: [1] 31.1 µM | [2] 34.8 µM | [3] 3.43 µM | [4] 26.6 µM | [5] 20 µM | [19] 20 µM | [11] 2.52 µM | [16] 14.5 µM
inactive: all other assays above

CC1=CC2C3C=CC(C3)C2C1C (centres undefined)
inactive: all assays above

O=S(=O)(Cl)C(F)(F)C(F)(F)C(F)(F)C(F)(F)C(F)(F)C(F)(F)C(F)(F)C(F)(F)F
inactive: [1] | [2] | [4] | [7] | [9] | [11] | [12] | [13] | [14] | [15] | [16] | [17] | [18]
active: [1] 12.1 µM | [3] 44.8 µM and 46.8 µM | [5] 40.2 µM and 37 µM | [6] 45.8 µM and 47.4 µM | [7] 55.2 µM | [8] 51.7 µM and 51.6 µM | [10] 48.7 µM and 48.8 µM

O=C(O)C(F)(F)C(F)(F)C(F)(F)OC(F)(F)F
not listed: [20]
inactive: all other assays above

CNS(=O)(=O)C(F)(F)C(F)(F)C(F)(F)C(F)(F)C(F)(F)C(F)(F)C(F)(F)C(F)(F)F
active: [5] 13.3 µM | [6] 2.67 µM and 1.97 µM | [10] 220 nM and 654 nM | [16] 35.4 µM
inactive: [1] | [2] | [3] | [4] | [5] | [19] | [7] | [8] | [9] | [11] | [12] | [13] | [14] | [15] | [16] | [17] | [18]

C[Si](Cl)(Cl)CCC(F)(F)C(F)(F)C(F)(F)C(F)(F)C(F)(F)C(F)(F)F
active: [1] 0.0248 µM
inactive: [1] | [2] | [3] | [4] | [5] | [6] | [7] | [8] | [9] | [10] | [11] | [12] | [13] | [14] | [15] | [16] | [17] | [18]

O=C(F)C1(F)C(F)(F)C(F)(F)C(F)(F)C(F)(F)C1(F)F
not listed: [20]
inactive: all other assays above

CN(C(=O)C(F)(F)C(F)(F)C(F)(F)F)[Si](C)(C)C
not listed: [20]
inactive: all other assays above

O=C(O)CCC(F)(F)C(F)(F)C(F)(F)C(F)(F)C(F)(F)C(F)(F)C(F)(F)F
inactive: [1] | [2] | [4] | [5] | [6] | [7] | [8] | [9] | [10] | [11] | [12] | [13] | [14] | [15] | [16] | [17] | [18]
active: [3] 2.48 µM and 3.33 µM | [5] 2.32 µM
